Laboratory results: PMC4336329 (PLoS ONE, 2015)
In all, about 310,000 compounds went through this assay and about 14,000 (4.5%) showed an effect of 50% or more. Effects have a minus sign here. Many of the other results were omitted from the sample, so strong results are more common in it than they were.

What follows are compounds tested against human ether-à-go-go-related gene (hERG) potassium channel (human, UniProt Q12809) (assay: primary screen, population patch clamp on CHO cells stably expressing hERG; higher = less effect of the substance).
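Further: peak tail current of the secondary pulse compared with the same well before compound.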

Sequence of human ether-à-go-go-related gene (hERG) potassium channel (Q12809 whole entry, looked up): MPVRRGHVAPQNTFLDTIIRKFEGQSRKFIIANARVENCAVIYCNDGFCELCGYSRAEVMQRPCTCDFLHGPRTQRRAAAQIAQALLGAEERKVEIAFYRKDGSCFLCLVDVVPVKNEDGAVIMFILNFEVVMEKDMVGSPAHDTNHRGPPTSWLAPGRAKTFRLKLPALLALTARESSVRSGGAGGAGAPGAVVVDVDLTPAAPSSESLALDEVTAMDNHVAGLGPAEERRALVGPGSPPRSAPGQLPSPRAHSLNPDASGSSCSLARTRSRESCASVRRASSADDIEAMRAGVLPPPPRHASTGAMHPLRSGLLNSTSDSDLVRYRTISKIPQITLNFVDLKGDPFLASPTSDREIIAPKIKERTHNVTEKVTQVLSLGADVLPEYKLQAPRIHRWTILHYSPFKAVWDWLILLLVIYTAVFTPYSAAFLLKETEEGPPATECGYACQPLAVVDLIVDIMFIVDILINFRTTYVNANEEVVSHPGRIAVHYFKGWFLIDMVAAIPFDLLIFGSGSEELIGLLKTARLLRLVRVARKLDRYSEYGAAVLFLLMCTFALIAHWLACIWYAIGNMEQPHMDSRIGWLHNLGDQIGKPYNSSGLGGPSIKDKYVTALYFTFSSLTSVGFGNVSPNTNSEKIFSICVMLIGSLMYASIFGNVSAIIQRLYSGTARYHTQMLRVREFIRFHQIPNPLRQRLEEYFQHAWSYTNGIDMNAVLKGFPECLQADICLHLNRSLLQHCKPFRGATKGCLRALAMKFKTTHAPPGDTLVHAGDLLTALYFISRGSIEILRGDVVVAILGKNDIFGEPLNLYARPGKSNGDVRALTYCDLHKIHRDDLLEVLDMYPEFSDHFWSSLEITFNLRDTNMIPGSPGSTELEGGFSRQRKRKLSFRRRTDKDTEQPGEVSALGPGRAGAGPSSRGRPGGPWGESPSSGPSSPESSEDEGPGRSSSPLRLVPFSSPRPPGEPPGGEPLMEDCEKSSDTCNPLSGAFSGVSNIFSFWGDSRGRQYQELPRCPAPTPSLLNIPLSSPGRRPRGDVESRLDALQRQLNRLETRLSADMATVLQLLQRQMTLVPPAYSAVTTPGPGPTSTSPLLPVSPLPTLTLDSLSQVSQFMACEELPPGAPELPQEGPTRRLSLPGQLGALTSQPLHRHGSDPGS

| SMILES | hERG current change (%, negative = inhibition) at 10uM |
| --- | --- |
| O=C(CN1CCN(Cc2ccc3c(c2)OCO3)CC1)Nc1ccc2c(c1)OCO2 | -72.5% |
| Cc1ccc(NC(=S)N(C)N)cc1Cl | 16.8% |
| F[B-](F)(F)F.O=[N+]([O-])c1ccc2nc(-[n+]3c(-c4ccccc4)cc(-c4ccccc4)cc3-c3ccccc3)[nH]c2c1 | -61.8% |
| COc1ccc(-c2nc(CN3CCN(C(=O)c4ccco4)CC3)c(C)o2)c(OC)c1C | -18% |
| CCOC(=O)N1CCN(Cc2nc(-c3ccc(C)cc3)no2)CC1 | -17.6% |
| Cc1cccc(N2CCN(Cc3nc(-c4cccc(Cl)c4)oc3C)CC2)n1 | -21% |
| CCC1CCCCN1CCCNC(=O)Cn1ncn2nc(-c3ccc(OC)cc3)cc2c1=O (stereo not shown) | -42.1% |
| COc1cccc(CN2CC(C(=O)N3CCCCCCC3)CCC2=O)c1 (stereo not shown) | -2.24% |
| C#CCSc1nnnn1-c1cccc(Cl)c1 | -9.19% |
| CN(c1ccccc1)c1nc(-n2ccnc2)nc(-n2ccnc2)n1 | -67.7% |
| COc1ccc(C(c2nnnn2CCc2ccccc2)N2CCN(C3CCCC3)CC2)cc1.Cl (stereo not shown) | -68% |
| CCOC(=O)CSc1nc2c(c(=O)[nH]c(=O)n2C)n1C/C=C(/C)Cl | -43.7% |
| CCc1ccc2oc(C(=O)NCC(c3ccc(OC)cc3)N3CCCCC3)c(C)c2c1 (stereo not shown) | -3.57% |
| O=C(CSc1nnc(-c2ccccc2)o1)N1CCOCC1 | 6.37% |
| CC(C)(CC(=O)OCC(=O)Nc1ccccc1F)CC1=NS(=O)(=O)c2ccccc2N1 | 0.85% |
| COC(=O)c1ccccc1N1CCS(=O)(=O)CC1 | 18.3% |
| CN(CCOc1ccc(Cl)cc1)C(=O)Cc1ccc(S(=O)(=O)N2CCOCC2)s1 | -73.1% |
| N#Cc1c(N)n[nH]c1Cc1cccc2ccccc12 | 12.3% |
| CCn1ccnc1[C@@H]1C[C@H]2CN(c3ccccc3OC)C(=O)[C@]23CCCN13 | 19.8% |
| O=C(N/N=C/c1ccc(Cl)cc1Cl)C(=O)NC1CC1 | 17.4% |
| COc1ccc2c(c1)[nH]c1c(=O)n(CCCn3ccnc3)cnc12 | -35.1% |
| COc1cccc(CNC(=O)CCC2CCCN(C(=O)c3ccc(OC)c(F)c3)C2)c1 (stereo not shown) | -9.79% |
| COC(=O)CSc1nc(NC(C)=O)nc(C)c1Br | 9.72% |

| SMILES | hERG current change (%, negative = inhibition) at 10uM |
| --- | --- |
| Cc1c(NS(=O)(=O)c2cccc(C(=O)Nc3ccccc3)c2)c(=O)n(-c2ccccc2)n1C | -11% |
| CCCCOc1ccc(CCN)cc1Cl.Cl | -13.7% |
| Cc1ccc(OCCn2c(NC(=O)c3ccco3)nc3ccccc32)cc1 | -5.24% |
| CCc1ccc(S(=O)(=O)N/N=C\c2ccc3c(c2)OCO3)cc1 | 9.85% |
| O=C(NN1C(=O)CSC1=S)C(=O)NN1C(=O)CSC1=S | 25.3% |
| O=C(c1cccs1)N1CCN(CCc2ccccc2)CC1 | -48.6% |
| COCc1ccc(C(=O)N2CCCC(C(=O)c3ccc(SC)cc3)C2)o1 (stereo not shown) | -41.6% |
| CC(C)Oc1ccc(C2CC(=O)N(Nc3ccc([N+](=O)[O-])cc3[N+](=O)[O-])C2=O)cc1 (stereo not shown) | -15.6% |
| Cc1ccc(CN2CCN(CC(=O)N/N=C/c3ccc(C)o3)CC2)cc1 | -64.2% |
| O=C(c1cccc([N+](=O)[O-])c1)c1ccc2c(c1)OCCOCCOCCO2 | -52.8% |
| O=C(N/N=C/c1cc([N+](=O)[O-])cc([N+](=O)[O-])c1O)C(O)(c1ccccc1)c1ccccc1 | -4.37% |
| COc1ccccc1CC(=O)Nc1cccc(C(=O)Nc2nccs2)c1 | -0.755% |
| CCOc1cc(/C=N/NC(=O)c2nn(C)cc2Br)ccc1OCc1ccccc1 | 5.59% |
| COc1ccc(CCNC(=O)COC(=O)c2cnc(C)cn2)cc1 | 11.3% |
| CN(c1ccc(OCC(=O)OCC(=O)NCc2ccco2)cc1)S(=O)(=O)c1ccc2ccccc2c1 | 2.22% |
| CCCc1cnc(N2CCN(C(=O)c3ccccc3)CC2)nc1 | -57.1% |
| NC(=O)C1CCN(C(=O)c2cc(S(=O)(=O)N3CCOCC3)c(Cl)cc2Cl)CC1 | 8.61% |
| COc1cccc(NC(=O)NCCN2CCCCC2)c1 | -13.7% |
| Cc1ccc(C(=O)n2c3ccccc3c3ccccc32)cc1 | 15.9% |
| O=C(NCc1ccc(Cl)cc1)C1CCN(S(=O)(=O)c2ccccc2)CC1 | 13% |
| O=c1cnn(-c2ccccc2)c(-c2ccccc2)c1 | 3.33% |
| OCc1ccccc1SSc1ccccc1CO | 14.5% |
| Cc1cc(OCC(=O)c2ccc(C(F)(F)F)cc2)n2cnnc2n1 | 5.8% |
